# STAT1 inh: STAT1 signaling inhibition; inhibition, % at 5.5 µM; actives 0.35% (n = 200,000); NIH 3T3 STAT1-luciferase reporter, IFN-gamma, luminescence;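 active = inhibition above a set limit, the mean inhibition across all tested compounds plus 3 SD, cut at about 34% in these data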;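 also: 0% = IFN-gamma with DMSO and 100% = IFN-gamma with 300 µM nifuroxazide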
# STAT3 blocker: STAT3 signaling inhibition. U3A cells, IL-6 STAT3-luciferase reporter, luminescence; host cell line lacks STAT1. inhibition, % at 5.5 µM. actives 0.89% (n = 190,000);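 active = inhibition above the mean inhibition across all screened compounds plus 3 SD, cut at about 44% in these data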;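 also: 0% = DMSO only wells and 100% = 100 µM nifuroxazide control wells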
# TRAIL sens C8: sensitizes caspase-8 expressing cells to TRAIL. NB7+C8 cells + TRAIL, ATPlite viability luminescence. inhibition (viability loss, TRAIL sensitization), % at 10 µM. actives 1% (n = 360,000);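 active = compounds causing at least 50% loss of cell viability in the single-dose screen, relative to plate controls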
# HSP90 refold inh: HSP90 refolding inhibition in rabbit reticulocyte lysate. luciferase refolding luminescence, 3 h. inhibition, % at 5.6 µM. actives 0.91% (n = 290,000). AID 1789;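 active = inhibition above the screen-wide mean plus 3 SD, computed separately per campaign, cut at about 16% in these data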;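 also: 0% = DMSO wells and 100% = 60 µM geldanamycin wells; inhibitors lower the luminescence because luciferase stays unfolded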
# HSF1 inh: HSF1 inhibition; NIH3T3-HGL HSE-luciferase, MG132-induced, luminescence 8 h; active compounds read low; actives 0.77% (n = 300,000); AID 2098; activity change, negative = inhibition, % at 7.5 µM (by protocol);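 active = more than half of replicate wells show activity change below -50%, luminescence cut by over half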;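 also: luciferase reports HSF-1 transcriptional activity via heat shock element; 0% = median of DMSO wells and -100% = zero luminescence signal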
# PPC-1+TRAIL kill: compounds killing PPC-1 cancer cells with TRAIL present (potentiator screen, no TRAIL-free arm); PPC-1 cells + TRAIL, ATPLite viability luminescence; cell killing (% activity), % at 4 µM or 5 µM; actives 0.41% (n = 220,000);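 active = cell killing above 50% in the first pass at 4 µM, then a duplicate retest at 5 µM averaging 50% or more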;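 also: plate controls were cells with TRAIL plus DMSO for no effect and medium-only wells lacking cells for full effect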
# * marks the source's active call; other numbers are inactive results; x = not tested or not shown. The list is not random: actives were taken first. Their share in the collection is about 2.4%.
SMILES,STAT1 inh,STAT3 blocker,TRAIL sens C8,HSP90 refold inh,HSF1 inh,PPC-1+TRAIL kill
OC(COCC1COc2ccccc2O1)CN1CCN(c2ccccn2)CC1 (centres undefined),-3.6,18.4,-3.7,19.1*,-8.9,5.1
CC(C)c1ccc(OCc2cccc(C(=O)N/N=C/c3cccnc3)c2)cc1,36.1*,56.8*,52.9*,11.5,-3.2,64.0*
Cc1ccc(F)c(S(=O)(=O)NC(=O)C2(C)CCN2C(=O)c2ccccc2)c1 (centres undefined),x,x,2.4,x,x,x
COc1cc(/C=C/C(=O)NC2CCCCC2)cc(OC)c1OC,x,x,-0.1,-6.3,-3.8,x
CC1(C)N=C(N)N=C(N)N1c1cccc(C#N)c1,x,x,81.5*,x,-2.5,x
Cc1nc(N)sc1-c1csc(Nc2ncccn2)n1,-27.6,13.7,23.5,-0.8,-13.4,4.1
COCCCNc1cc(C)nc2ccccc12,-5.2,-23.5,-4.4,1.9,-5.4,13.6
Cc1ccc(C2=Nc3ccccc3N=C(C(Cl)Cl)C2)cc1,8.6,21.4,54.2*,14.7,47.0,x
O=[N+]([O-])c1ccc(Br)c(CN2CCN(c3ncc(Cc4ccccc4)cn3)CC2)c1,x,x,1.0,x,x,x
O=C(CSc1nnc(NC(=O)c2ccco2)s1)NCc1ccc2c(c1)OCO2,-2.7,8.2,-7.4,8.3,-5.9,-3.6
CCOC(=O)c1c(C)[nH]c(C(=O)COC(=O)C2=NNC(=O)CC2)c1C,-2.5,3.2,3.0,-1.4,-78.1*,6.5
O=S(=O)(c1cc(-c2nc3ccccc3s2)ccc1Cl)N1CCOCC1,3.2,-3.3,x,-0.4,x,21.9
COc1ccc(Br)cc1CNC(=O)CCN1C(=O)COc2ccccc21,0.5,8.2,0.5,4.4,-67.5*,31.6
O=C(Nc1ccc2nc(-c3cccnc3)[nH]c2c1)c1ccccc1F,-6.2,32.3,31.5,-2.4,-63.0*,21.5
O=C(C[C@H]1C/C=C\C[C@H](NC(=O)OCC2c3ccccc3-c3ccccc32)C(=O)OC[C@H](Cc2ccccc2)NC1=O)N[C@H](CO)Cc1ccccc1,x,x,63.5*,x,x,x
Cc1ccc(CN=c2c([N+](=O)[O-])nn(-c3cccc(C)c3)n2O)cc1,-20.0,7.8,49.0*,-0.9,3.6,15.6
COC(=O)c1ccc(/C=N/Nc2nc(C)c(C)s2)cc1,x,x,7.5,5.8,-6.1,2.2
COc1cc(OC)cc(-c2cc3ncccc3cn2)c1,x,x,-18.2,x,x,x
Cc1ccc(C(=O)NCCN2C3=NC[C@H](C(C)C)N3C[C@H]2Cc2ccc(O)cc2)cc1Br,-4.1,x,-1.0,0.8,-2.7,11.1
C1=C(c2ccccc2)CCN(c2ncnc3nc[nH]c23)C1,-8.7,10.2,0.9,-4.2,-75.0*,3.7
Cc1nn(C)cc1C(=O)Nc1cc(Oc2ccc(Cl)cc2)cc([N+](=O)[O-])c1,5.3,-9.5,-8.2,-3.5,4.1,2.0
CC1(C(=O)NS(=O)(=O)C2CC2)CCCN(C(=O)COCc2ccccc2)C1 (centres undefined),x,x,9.2,x,x,x
C=CCn1c(C)cc(C(=O)CSc2nnc(NC(C)C)s2)c1C,-5.7,6.0,-8.6,0.8,-59.3*,-8.6
O=C(O)CNc1nc(NCc2ccc(Cl)cc2)ccc1[N+](=O)[O-],x,x,6.4,x,x,x
O=C(c1cc(-c2ccco2)nc2ccccc12)N1CCCC(C(F)(F)F)C1 (centres undefined),x,x,-6.9,x,x,x
SMILES,STAT1 inh,STAT3 blocker,TRAIL sens C8,HSP90 refold inh,HSF1 inh,PPC-1+TRAIL kill
NC(=O)c1cc(Cl)ccc1OCC(=O)Nc1ccc2c(c1)OCO2,x,x,68.5*,x,x,x
Cc1cc(/C=N/n2c(COc3ccccc3)nc3ccccc3c2=O)c(O)c([N+](=O)[O-])c1,11.4,-4.1,51.1*,-2.4,-1.1,4.6
CSc1ccc(OC2(C)CCN(Cc3ccc(C(C)C)cc3)C2)cc1 (centres undefined),x,x,3.2,x,x,x
CC(=O)O[C@H]1[C@@H](O)[C@H](O)[C@H](Oc2c(O)c(C)c3c4c2[C@@H](C)CC[C@@H]4[C@@H](C)C[C@@H]3C=C(C)C)O[C@H]1C,x,x,-2.0,x,x,x
Cc1cc(Cl)ccc1OCC(=O)Nc1ccncc1,x,x,24.9,-7.9,-59.3*,x
NC(=S)NN=C1c2ccccc2-c2c(F)c(F)c(F)c(F)c21,x,x,70.9*,x,x,x
OC(c1ccccc1)c1nc(-c2cccc(C(F)(F)F)c2)cs1 (centres undefined),x,x,-15.3,x,x,x
O=C(N/N=C/c1ccc(O)cc1)c1[nH]c2ccc(Br)cc2c1-c1ccccc1,-8.3,-44.7,-36.2,-1.8,-58.1*,-3.7
O=C(c1ccc(Cl)cc1)N1CCN(c2ccc(F)cc2)CC1,-0.6,14.3,9.4,-3.7,8.6,16.0
CCCC1(CCC)NC(=O)N(CC(=O)c2cc(C)n(-c3ccc4c(c3)OCO4)c2C)C1=O,9.7,24.4,-16.1,4.2,-3.2,16.4
COc1ncnc2c1ncn2CCCNCc1ccccc1,x,x,21.4,x,x,x
CCN(CC)CCCNC(=O)C1CCC(CNS(=O)(=O)c2ccc(Cl)cc2)CC1 (centres undefined),x,x,11.6,-2.8,-67.3*,x
CCCn1c(C)cc(C(=O)COC(=O)c2ccc[nH]c2=O)c1C,15.4,41.4,54.2*,1.7,-69.9*,14.6
O=C(COc1ccc(Cl)cc1)Nc1cccc(-c2ccc(N3CCOCC3)nn2)c1,x,x,58.7*,x,32.3,x
COc1ccc(-c2nc(SCC(=O)N(CC(C)C)c3c(N)n(Cc4ccccc4)c(=O)[nH]c3=O)n[nH]2)cc1,x,x,51.1*,x,1.0,x
C#CC1(O)CCC2C3CCc4cc(O)cc(C)c4C3CCC21C (centres undefined),x,x,3.3,x,x,x
CC(=O)Nc1ccc(S(=O)(=O)NCc2csc(C)n2)cc1,5.4,-1.4,-21.2,-0.7,-87.1*,1.6
COc1cc(/C=N/Nc2nncc3ccccc23)cc(OC)c1OC,x,x,30.8,2.3,2.4,x
O=C(CN1CC(c2ccccc2)CC1=O)N/N=C/c1cc(Br)ccc1O (centres undefined),-3.4,7.8,52.0*,-6.0,0.7,33.9
CSc1ccc(/C=C/C(=O)OCC(=O)N2CCN(c3ccccc3)CC2)cc1,x,x,-7.7,x,x,x
O=C(NCCc1ccccc1)C1Cc2c(-c3ccccc3Oc3ccccc3)ccnc2O1 (centres undefined),x,x,-4.8,x,x,x
CC(C)(COC(=O)c1ccccc1)N1CC2CCC(C1)O2,x,x,-13.2,x,-73.2,x
CCOC(=O)c1c(S(=O)(=O)N2CCCCC2C)c(C)n(C)c1C (centres undefined),x,x,0.0,0.5,-88.3*,x
CO[C@H]1CN(C)C(=O)c2cc(NC(=O)C3CCOCC3)ccc2OC[C@H](C)N(Cc2nccs2)C[C@H]1C,x,x,-10.3,x,x,x
CC(=O)/C(N=Nc1ccc2c(c1)OCO2)=C(\C)O,-42.7,-6.4,7.9,-3.7,-15.4,23.1
COc1cc(SC)ccc1C(=O)NCC1CCCO1 (centres undefined),-3.4,-0.4,9.4,-1.4,-74.0*,5.7
COc1ccc(S(=O)(=O)N2CCN(C(=O)c3ccccc3Cc3ccccc3)CC2)cc1OC,x,x,-13.6,x,x,x
Cc1cccc2c(C(=O)N3CCN(c4ccccc4)CC3)cc(-c3ccncc3)nc12,x,x,24.8,1.8,-69.6*,x
COc1ccc(CNC(=O)c2ccc(CS(=O)(=O)c3ccc(Br)cc3)o2)cc1,x,x,5.1,-8.1,-68.2*,x
O=C(NC1CCCC1)C1c2ccccc2OCC(=O)N1Cc1cccnc1 (centres undefined),x,x,3.5,x,x,x
